Entries with a potency or affinity are not part of this list. Results filed as inconclusive are left out. Calls of active or inactive are those of the source. The rule behind the calls is not given here.
Assay: toxicity to human HepG2 hepatoma cells – cell-based, plate reader, dry powder samples, cytotoxicity control, dose response (AID 1159569)
Conditions: HepG2 cytotoxicity counterscreen; series mostly up to 50 µM

Compound | outcome
O=C(Nc1ccccc1F)N1CCCCN2[C@H](CO)[C@H](c3ccc(C#Cc4cccnc4)cc3)[C@@H]2C1 | inactive
COc1ccccc1NC(=O)Nc1ccc2c(c1)OC[C@@H](C)N(Cc1ccccc1Cl)C[C@@H](C)[C@H](OC)CN(C)C2=O | inactive
COc1ccc(NC(=O)N(C)C[C@@H]2Oc3cc(-c4ccc(C)cc4)ccc3S(=O)(=O)N([C@H](C)CO)C[C@@H]2C)cc1 | inactive
COc1ccc(-c2ccccc2[C@H]2[C@@H](C#N)N(C(=O)NC(C)C)[C@H]2CO)cc1 | inactive
O=C(c1ccccc1F)N1CC(=O)N2[C@H](C1)[C@@H](c1ccc(-c3cccnc3)cc1)[C@@H]2CO | inactive
C[C@@H]1CN([C@@H](C)CO)C(=O)c2cccc(NC(=O)c3nc4ccccc4s3)c2O[C@H]1CN(C)C(=O)NC1CCCCC1 | inactive
O=C(C1CCCC1)N1CC(=O)N2[C@H](CO)[C@H](c3ccc(-c4cccnc4)cc3)[C@H]2C1 | inactive
C[C@@H]1CN([C@H](C)CO)C(=O)c2cccc(NC(=O)Nc3cccc4ccccc34)c2O[C@@H]1CN(C)C(=O)Nc1ccc(C(F)(F)F)cc1 | inactive
C[C@@H]1CN([C@@H](C)CO)C(=O)Cc2cc(NC(=O)Nc3ccc4c(c3)OCO4)ccc2O[C@@H]1CN(C)CC1CC1 | inactive
C[C@@H]1CN([C@H](C)CO)C(=O)c2cccc(NC(=O)c3nc4ccccc4s3)c2O[C@H]1CN(C)C(=O)Nc1ccc(C(F)(F)F)cc1 | inactive
C[C@H](CO)N1C[C@H](C)[C@H](CN(C)S(=O)(=O)c2ccc([N+](=O)[O-])cc2)OCc2ccccc2-c2c(n(C)c3ccccc23)C1=O | inactive
O=C(Nc1ccccc1)N1CCCCN2[C@@H](CO)[C@H](c3ccc(C#Cc4cccnc4)cc3)[C@@H]2C1 | inactive
COc1ccc(C#Cc2ccc3c(c2)O[C@@H](CN(C)C(=O)Nc2cccc(OC)c2)[C@H](C)CN([C@H](C)CO)S3(=O)=O)cc1 | inactive
C[C@H](CO)N1C[C@H](C)[C@@H](CN(C)C(=O)Nc2ccc(-c3ccccc3)cc2)OCc2ccccc2-c2c(n(C)c3ccccc23)C1=O | inactive
COc1cccc(S(=O)(=O)N(C)C[C@@H]2OCc3ccccc3-c3c(n(C)c4ccccc34)C(=O)N([C@H](C)CO)C[C@@H]2C)c1 | inactive
C[C@@H]1CN([C@@H](C)CO)C(=O)c2cccc(NC(=O)Nc3ccc4c(c3)OCO4)c2O[C@@H]1CN(C)C(=O)Nc1ccc2c(c1)OCO2 | inactive
COc1ccc2c3c(n(C)c2c1)[C@@H](CO)N(C(=O)c1ccccc1)CC31CCN(C(=O)c2ccccc2)CC1 | inactive
COc1ccc(C#Cc2ccc3c(c2)O[C@H](CN(C)C(=O)Nc2cccc(OC)c2)[C@H](C)CN([C@@H](C)CO)S3(=O)=O)cc1 | inactive
C[C@H](CO)N1C[C@H](C)[C@@H](CN(C)C(=O)Nc2cccc3ccccc23)Oc2ccc(NC(=O)Cc3cn(C)c4ccccc34)cc2C1=O | inactive
CN1c2ccc(C#Cc3cccnc3)cc2[C@H]2[C@H](CCN2S(=O)(=O)c2ccc(F)cc2)[C@H]1CO | inactive

Source: PubChem BioAssay AID1159569 (Broad Institute, 2015)
